Source: PubChem (National Center for Advancing Translational Sciences (NCATS))
NIH3T3 tox: kills NIH 3T3 cells. Potency, µM (titrated, usually from 96.7 µM), hits mostly inhibitors. AID 1345082. 94,000 tested, 4.3% active. NIH 3T3 viability, CellTiter-Glo ATP luminescence, 48-72 h; note: nearly all actives have a fitted effect of over 55% in size
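Luminescent ATP readout (CellTiter-Glo, 10 min RT) after 48 or 72 hr compound exposure of NIH 3T3 cells seeded at 400 cells/well in 1536-well format; quantitative HTS.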
HEK cytotox: kills HEK 293 cells. HEK 293 viability, ATP luminescence (CellTiter-Glo), 48-72 h. Potency, µM (series often up to 115 µM), most hits filed as inhibitors. 94,000 tested, 6.6% active; note: nearly all actives have a fitted effect of over 60% in size
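HEK 293 seeded at 250 cells/well receive compound via pintool. After 48 or 72 hr at 37 degree Celsius, 5% CO2 and 95% humidity, CellTiter-Glo is dispensed and luminescence read following 10 min at room temperature.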
NPR1 antag: antagonists of human natriuretic peptide receptor Npr1; HEK293 hNpr1 GloSensor cGMP, ANP-stimulated luminescence; 76,000 tested, 1.6% active; AID 1347048; Potency, µM (highest dose often 46.3 µM), most hits filed as inhibitors; calls by dose curve; note: nearly all actives have a fitted effect of over 60% in size
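Compound pre-incubated 30 min at room temperature on GloSensor-loaded HEK293 cells stably carrying hNpr1 and the pGS-40F cGMP biosensor. Stimulation uses hNppA at 0.1 nM final; luminescence is taken at baseline and 20 min post-agonist.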
FLuc inh: inhibitors of firefly (Photinus pyralis) luciferase; 76,000 tested, 2.5% active; P08659; Potency, µM (titrated, usually from 115 µM), usual class: inhibitors; AID 1347043; purified P. pyralis luciferase, luminescence, biochemical; note: nearly all actives have a fitted effect of over 65% in size
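Inhibitors were tested against purified firefly luciferase in a biochemical, low-substrate format (both substrates at 10uM) and luminescence measured with a CCD imager.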
NPR1 antag cnf: hNpr1 antagonism, confirmation assay; shares compounds with NPR1 antag; HEK293 hNpr1 cGMP GloSensor luminescence, ANP-stimulated; Potency, µM (highest dose often 57.6 µM), actives largely listed as inhibitors; 1,400 tested, 76% active; AID 1347044; calls by dose curve; note: nearly all actives have a fitted effect of over 70% in size
Npr2 selectivity: antagonizes human Npr2, subtype selectivity check. shares compounds with NPR1 antag. HEK293 hNpr2 GloSensor cGMP luminescence, CNP-stimulated. Potency, µM (series often up to 57.6 µM), actives largely listed as inhibitors. 1,400 tested, 67% active. AID 1347046; calls by dose curve; note: nearly all actives have a fitted effect of over 70% in size
FLuc inh counter: inhibits firefly luciferase, false Npr1 antagonist flag; shares compounds with NPR1 antag; purified FLuc enzyme, luminescence, Km substrate; Potency, µM (titrated, usually from 57.6 µM), actives largely listed as inhibitors; 1,400 tested, 0.7% active; note: series mostly up to about 58 µM
GloSensor ctrl: counter-screen for Npr1 antagonists: GloSensor control cell line; shares compounds with NPR1 antag; HEK293 GloSensor cGMP, SNP-stimulated, luminescence; Potency, µM (doses to about 57.6 µM), usual class: inhibitors; 1,400 tested, 69% active; AID 1347051; calls by dose curve; note: nearly all actives have a fitted effect of over 70% in size
Each line names hits and unclear results; the compound was inactive in the other large screens (follow-up assays come after a bar, where shown). The list is not random: actives were taken first. Their share in the collection is about 11%. Unless noted, calls come from the whole dose curve; as a rule, active = well fitted curve in the direction sought with a large enough effect; inconclusive = small, poorly fitted or top-dose-only effect, or another doubt; inactive = no such curve, though single readings can be large; an effect the other way counts as inactive or inconclusive.

O=C(C1CCC(N2Cc3cccn3C2=O)CC1)C1CCN([S+](=O)([O-])c2cccs2)CC1 (stereo not drawn)	none (no result: NPR1 antag, FLuc inh)
CN(C(=O)c1ccc2c(c1)NC(C)(COc1cccnc1)CO2)c1ccccc1 (stereo not drawn)	HEK cytotox inconclusive, NPR1 antag 3.2µM | NPR1 antag cnf 3.5µM | Npr2 selectivity 5µM | FLuc inh counter inactive | GloSensor ctrl 3.1µM
O=C(c1cccc(F)c1)N1CCC(Cc2nc(-c3ccccc3)no2)CC1	NIH3T3 tox inconclusive, HEK cytotox inconclusive, NPR1 antag 6.3µM | NPR1 antag cnf 6.9µM | Npr2 selectivity 9.7µM | FLuc inh counter inactive | GloSensor ctrl 6.9µM
c1cc(CN2CCNc3cc(-c4ccsc4)ncc3C2)ccn1	HEK cytotox inconclusive, FLuc inh inconclusive
Cc1noc(C)c1CN1CCc2nc(C(=O)Nc3cccc(C(F)(F)F)c3)oc2CC1	NIH3T3 tox inconclusive, HEK cytotox inconclusive, NPR1 antag 32µM | NPR1 antag cnf 28µM | Npr2 selectivity 31µM | FLuc inh counter inactive | GloSensor ctrl 20µM
O=C(O)C1=NOC2CN([S+](=O)([O-])C3CCCC3)CC12 (stereo not drawn)	none (no result: NPR1 antag, FLuc inh)
COc1ccc(CN2CCn3c(nn(-c4ccc([N+](=O)[O-])cc4)c3=O)C2)cc1	NIH3T3 tox inconclusive, HEK cytotox inconclusive, NPR1 antag 11µM | NPR1 antag cnf 22µM | Npr2 selectivity 22µM | FLuc inh counter inactive | GloSensor ctrl 22µM
CC(C)N1CCN(CCN2CC3(CCN(C(=O)CCN)CC3)OC2=O)CC1	none
COc1ccc(C)cc1NC(=O)Cn1c(N(C)Cc2ccccc2)nc(C)cc1=O	HEK cytotox inconclusive, NPR1 antag 13µM | NPR1 antag cnf 24µM | Npr2 selectivity 24µM | FLuc inh counter inactive | GloSensor ctrl 31µM
Cc1ccc(-c2cn3cc(C(=O)NCc4ccccc4)nc3s2)cc1	HEK cytotox inconclusive (no result: NPR1 antag, FLuc inh)
O=C(Nc1cccnc1)c1nc2c(o1)CCN(Cc1ccc(F)cc1F)CC2	NIH3T3 tox inconclusive, HEK cytotox inconclusive, NPR1 antag 32µM | NPR1 antag cnf 40µM | Npr2 selectivity 40µM | FLuc inh counter inactive | GloSensor ctrl 35µM
O=C1Nc2ccccc2C12CN([S+](=O)([O-])c1cccc(C(F)(F)F)c1)C2	NIH3T3 tox inconclusive (no result: NPR1 antag, FLuc inh)
O=C(NC1CCCCCC1)c1csc(N2CCN(c3ccccc3)CC2)n1	NIH3T3 tox inconclusive, HEK cytotox inconclusive, NPR1 antag inconclusive | NPR1 antag cnf 24µM | Npr2 selectivity inconclusive | FLuc inh counter inactive | GloSensor ctrl inconclusive
Cc1cccc2c1nc1n2[C@@H](CNCc2ccccc2)COC1	NIH3T3 tox inconclusive, HEK cytotox inconclusive, NPR1 antag 20µM | NPR1 antag cnf 31µM | Npr2 selectivity 31µM | FLuc inh counter inactive | GloSensor ctrl 22µM
Clc1cccc(-c2cnc([C@@H]3COCCN3Cc3cnc4ccccc4c3)[nH]2)c1	NIH3T3 tox 79µM, HEK cytotox 63µM, NPR1 antag 28µM | NPR1 antag cnf inconclusive | Npr2 selectivity inconclusive | FLuc inh counter inactive | GloSensor ctrl inconclusive
CCc1noc(-c2cn(C3CCN(C(=O)c4ccccc4)C3)nn2)n1 (stereo not drawn)	none
Cc1ccc(-n2nc(C)c([C@H]3C=C[C@@H](OC(=O)N[C@H](C)c4ccccc4)C3)c2C)cc1Cl	NIH3T3 tox inconclusive, HEK cytotox inconclusive
O=C1c2cnc(-c3cccc(O)c3)nc2OCCN1c1cccc(C(F)(F)F)c1	NIH3T3 tox inconclusive, HEK cytotox inconclusive
CCOC(=O)c1ccc(NC(=O)Cn2c(N(C)Cc3ccccc3)nc(C)cc2=O)cc1	NIH3T3 tox inconclusive, HEK cytotox 40µM, NPR1 antag 14µM | NPR1 antag cnf 22µM | Npr2 selectivity 22µM | FLuc inh counter inactive | GloSensor ctrl 22µM
O=C(C1CCCCC1)N1CCN2CCS(=O)(=O)N(C3CC3)C(=O)C2C1 (stereo not drawn)	none (no result: NPR1 antag, FLuc inh)
COc1ccc(C(=O)N2CCC3(CC2)CC(CN2CCOCC2)N(C)C3)cc1F (stereo not drawn)	none (no result: NPR1 antag, FLuc inh)
Cc1cccc(C(=O)N2CC(N(Cc3ccccn3)S(C)(=O)=O)C2)c1	none (no result: NPR1 antag, FLuc inh)
Cc1nn2c(c1-c1cccnc1N1CCOCC1)N(CC1CCOCC1)CCC2	NIH3T3 tox 35µM, HEK cytotox inconclusive, NPR1 antag inconclusive | NPR1 antag cnf inconclusive | Npr2 selectivity inconclusive | FLuc inh counter inactive | GloSensor ctrl inconclusive
CC(=O)NC1(C)CCCN(c2ccc(Oc3ccccc3)cc2)C1 (stereo not drawn)	NIH3T3 tox inconclusive, HEK cytotox inconclusive, NPR1 antag 18µM | NPR1 antag cnf 20µM | Npr2 selectivity 20µM | FLuc inh counter inconclusive | GloSensor ctrl 16µM
Cc1ccc(Cl)cc1N1CCN(c2cc(C3CC(O)C3)ncn2)CC1 (stereo not drawn)	NIH3T3 tox inconclusive, HEK cytotox 28µM, NPR1 antag 8.9µM | NPR1 antag cnf 19µM | Npr2 selectivity 19µM | FLuc inh counter inactive | GloSensor ctrl 14µM
COc1cc(NC(=O)Cn2c(N(C)Cc3ccccc3)nc(C)cc2=O)cc(OC)c1	NIH3T3 tox inconclusive, HEK cytotox 16µM, NPR1 antag 7.9µM | NPR1 antag cnf 11µM | Npr2 selectivity 12µM | FLuc inh counter inactive | GloSensor ctrl 6.9µM
O=C(c1ccco1)N1CCC(Cc2nc(-c3ccccc3)no2)CC1	NIH3T3 tox inconclusive, HEK cytotox inconclusive, NPR1 antag inconclusive
COc1ccccc1Nc1ncc2c(n1)CN(C(=O)c1cccc(N(C)C)c1)CCN2	HEK cytotox 79µM, NPR1 antag 22µM | NPR1 antag cnf 31µM | Npr2 selectivity 35µM | FLuc inh counter inactive | GloSensor ctrl 25µM
O=C(Nc1cccc(C(F)(F)F)c1)c1nnn2c1CN(Cc1ccccc1F)C(=O)CC2	NIH3T3 tox inconclusive, HEK cytotox inconclusive
CC1(C)[C@H](Cc2cc(CCO)on2)C[C@@H]1NCc1cccnc1	none
CC1(COc2cccnc2)COc2ccc(C(=O)NCc3ccc4c(c3)OCO4)cc2N1 (stereo not drawn)	NIH3T3 tox inconclusive, HEK cytotox inconclusive, NPR1 antag 25µM | NPR1 antag cnf 31µM | Npr2 selectivity 31µM | FLuc inh counter inactive | GloSensor ctrl 22µM
